The values below come from the supplement of paper PMC11417369.

± gives the standard deviation of the averaged measurements. The full ranking holds about 25,000 sequences; the median of “ln(normalized median fluorescence intensity)” is about 8.6, and the highest 2% start at about 10. Many of the other results were omitted from the sample, so the highest values are more common in it than they were.

The subject of the assay is PfAP2-EXP AP2 domain (GST-tagged). Briefly: gcPBM binding intensity (ln(normalized median fluorescence intensity)); higher = stronger DNA binding. An outline of the steps: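 Alexa488 anti-GST antibody, scanned at 488 nm, detected GST-tagged P. falciparum DNA-binding domains that had been expressed in E. coli and incubated for 1 h on an Agilent 4 × 180k array. The array carried primer-extended double-stranded 36-bp intergenic genomic probes and negative controls. Binding intensity is the highest Masliner-normalised natural-log median intensity across replicate spots of either orientation of each probe.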
On to “AATAATAAAAAAAGTGCACACACATAATATATATAT [CACACA_site9100]”, for which the “gcPBM binding intensity (ln)” value is 9.47 ± 0.099. Then “TATTTAAGAATATGAAGTACATATATTATTTAAAAA [XGTACX_site7897]”, with 8.15 ± 0.29.

With “ACATGTATACTTTTTACGAAAAAAAAAAAAAAAAAA [CACACA_negctrl_site1638]”, the “gcPBM binding intensity (ln)” value came out at 8.09 ± 0.45.

As to “TCCATATTTGTTCACACACACACATATTTATATATA [CACACA_site3570]”, the “gcPBM binding intensity (ln)” value stood at 8.84 ± 0.42. Regarding “TTTAATTTTCCCTTCACACATAATATATATCTGTAT [CACACA_site5370]”, the “gcPBM binding intensity (ln)” value was 8.7 ± 0.43.

On to “AAGTTGGAAAGGTTATGTACTTATTTTTTAAAATAA [XGTACX_site204]”, for which the “gcPBM binding intensity (ln)” value was 8.27 ± 0.45. For the sequence “TATACATGTATATATTGTACATATGTTTTTTTTACA [XGTACX_site3300]”, the “gcPBM binding intensity (ln)” value came to 8.86 ± 0.57. Then “ATGTACTATAGGCACACACACTCACATATATATATA [CACACA_site5745]”, with 9.96 ± 0.22.

As for “TAATATTTTTTGTGTACACATATATATATATATATA [CACACA_site5504]”, the “gcPBM binding intensity (ln)” value was determined as 10.2 ± 0.53. Take “CAAGGAACCAGACACACACACATAAATGTATTTATA [CACACA_site6491]”: the “gcPBM binding intensity (ln)” value came to 8.39 ± 0.48. For “AAAAGGATTTTTTATACACACACTAACTAATGTATA [CACACA_site2356]”, the “gcPBM binding intensity (ln)” value came out at 8.23 ± 0.43. Then “TAATTAAGAATATATAGTACATAGTTGAAAAACTTT [XGTACX_site6359]”, with 8.41 ± 0.33; and “GTGTAGTTAAAAAAAAGTACAGATTTTTTTTTTTTT [XGTACX_site849]”, with 8.43 ± 0.092.

With “AAAAAAAAAAAAGAAACACACACATATATATATATA [CACACA_site8525]”, the “gcPBM binding intensity (ln)” value stood at 10.1 ± 0.31. As for “AGTATACAGATATATACACACATATATATATATATA [CACACA_site4323]”, the “gcPBM binding intensity (ln)” value is 10 ± 0.41. In the case of “CATAAACTTTATAACACACACTTATAAATATAAATA [CACACA_site6646]”, the “gcPBM binding intensity (ln)” value was 8.41 ± 0.4. Take “ATTATATATACATATACACACATACGTACATACATA [CACACA_site9194]”: the “gcPBM binding intensity (ln)” value came to 8.8 ± 0.4. On to “TATAAACATAAATATACACACAAACATATATGTATT [CACACA_site8324]”, for which the “gcPBM binding intensity (ln)” value came out at 8.51 ± 0.42. For the sequence “AACAAGAAAAAAAAAAAAAAAAAAAAAAAATATTTT [XGTACX_negctrl_site428]”, the “gcPBM binding intensity (ln)” value turned out to be 8.13 ± 0.3.

For “TCGAACATTAACATAACACACATATAGATTTATATA [CACACA_site7380]”, the “gcPBM binding intensity (ln)” value worked out at 8.29 ± 0.42. Turning to “TATATATATATATATACACACATATATATATTTTTC [CACACA_site3983]”, the “gcPBM binding intensity (ln)” value was determined as 10.2 ± 0.26. Consider “ACATTCACAAAATTTTGTACACATATATATATATAT [XGTACX_site3518]”, for which the “gcPBM binding intensity (ln)” value stood at 10 ± 0.26.

“CAATTAAAAAATAATACATGCATATAAATAGATATT [TGCATGCA_site427]”: the “gcPBM binding intensity (ln)” value was 8.71 ± 0.38.

As to “GTAATTTTATATGGTTGTACATATATATATATATAT [XGTACX_site6659]”, the “gcPBM binding intensity (ln)” value amounted to 10.2 ± 0.18.

For “TACTTTATATAAAGATCAAAAAATAAATAATTATAA [TGCATGCA_negctrl_site446]”, the “gcPBM binding intensity (ln)” value was determined as 8.45 ± 0.21. As to “TTTTTTTTTTTTGATGCACACACCTGAACGAGTTAA [CACACA_site317]”, the “gcPBM binding intensity (ln)” value amounted to 8.62 ± 0.32. On to “ATAAAAAAAGGACACACACACATATATTTATTTATA [CACACA_site7438]”, for which the “gcPBM binding intensity (ln)” value turned out to be 8.66 ± 0.52.

Consider “AAAAAAAAAAAGCACACACACATATGCGTATATATA [CACACA_site954]”, for which the “gcPBM binding intensity (ln)” value came to 8.49 ± 0.57. As for “TATATATATATATATACATGCATATTTTTTATTTTT [TGCATGCA_site464]”, the “gcPBM binding intensity (ln)” value worked out at 10.3 ± 0.31.

Consider “AATATATACATATATTGTACATATAGTTTCTTGCAT [XGTACX_site7871]”, for which the “gcPBM binding intensity (ln)” value turned out to be 8.61 ± 0.33. “ATATTATGAAGGGATATTTTCAAAAATATTAGGAGA [CACACA_negctrl_site942]”: the “gcPBM binding intensity (ln)” value amounted to 8.64 ± 0.41. Consider “AATATGTTATAAATATGTTATAAATAATAAATAAAT [GTGCAC_negctrl_site135]”, for which the “gcPBM binding intensity (ln)” value was found to be 8.45 ± 0.47. As to “ATATTTTAATTATAAAGTACATAAAAATATATAAAC [XGTACX_site6705]”, the “gcPBM binding intensity (ln)” value was determined as 8.58 ± 0.3. “ATATATATATATGTATGTACGTATGTATGTATGAAT [XGTACX_site4857]”: the “gcPBM binding intensity (ln)” value worked out at 9.91 ± 0.29.

As to “TTTATTATCTTATTCACACACATATATAAATATGTA [CACACA_site7369]”, the “gcPBM binding intensity (ln)” value was found to be 8.58 ± 0.4. Consider “CACAAATAAATACATACACACATATATACTCATATA [CACACA_site4379]”, for which the “gcPBM binding intensity (ln)” value was determined as 8.37 ± 0.49. Consider “TTTGAAATGATATATAAACACACATATATATATATA [CACACA_site9170]”, for which the “gcPBM binding intensity (ln)” value was 10.3 ± 0.4. Turning to “ATATTATATATATACACACACACATGCATGCACCTA [CACACA_site106]”, the “gcPBM binding intensity (ln)” value is 10.07 ± 0.099.

Regarding “AAAAAAAAAAAAAAATATAAATATATATATATATAT [GTGCAC_negctrl_site28]”, the “gcPBM binding intensity (ln)” value is 10 ± 0.28.

“TTTTTTTTTTTTGTCACACATATATTTGTATTTATA [CACACA_site5234]”: the “gcPBM binding intensity (ln)” value came out at 8.58 ± 0.38. Take “CATTATTATTTTATAACACACACATATATATTATAT [CACACA_site8405]”: the “gcPBM binding intensity (ln)” value worked out at 8.48 ± 0.34. Turning to “AAACAAAATATGGTTCATGAGCAAAAGTTTATTTTG [XGTACX_negctrl_site531]”, the “gcPBM binding intensity (ln)” value worked out at 8.69 ± 0.47. Then “ATCTTTCCTATTTGTAGTACAAAAAAAAAAAAAAAA [XGTACX_site5485]”, with 8.44 ± 0.18.

Turning to “AAAGATACTTTCCTCAAACACACAAAACTATACAAC [CACACA_site1475]”, the “gcPBM binding intensity (ln)” value is 8.79 ± 0.45.

“TATATATATATAAGCACACAAACAAAAAAAATTATA [CACACA_site3897]”: the “gcPBM binding intensity (ln)” value was 9.74 ± 0.27. Turning to “ACTAATTACTATAAAACACACATATATATATATATA [CACACA_site2591]”, the “gcPBM binding intensity (ln)” value came out at 10.2 ± 0.29. Then “ACAAAAAAATAAAATATATATATATATATAATATAT [CACACA_negctrl_site805]”, with 8.58 ± 0.16; and “TTTATTATTATATTATTTTAATTTTTCTTTAGTACA [GTGCAC_negctrl_site392]”, with 8.29 ± 0.32. Consider “TACAGATATAAACACACACACATATATATATATATA [CACACA_site4846]”, for which the “gcPBM binding intensity (ln)” value is 10.2 ± 0.48. As to “TATTAAATATTGTAATGTACATATATAATATAATAT [XGTACX_site1809]”, the “gcPBM binding intensity (ln)” value stood at 8.53 ± 0.17. Then “ATAAAAAAATAAATTAGTACATATATATATATATAT [XGTACX_site6971]”, with 10.1 ± 0.35; and “AAAAAAATATATATATATATATATATATATATATAT [TGCATGCA_negctrl_site7]”, with 10.1 ± 0.26; and “TATATATATATATATATAATACGAATTTGTAGTACA [TGCATGCA_negctrl_site224]”, with 10.2 ± 0.16. In the case of “TTATTTAACGTATTCTCACACATATATATATATAAT [CACACA_site5226]”, the “gcPBM binding intensity (ln)” value came to 8.64 ± 0.42.

As to “TCTTATCATTTTAAATCACACACATATATATATATA [CACACA_site8925]”, the “gcPBM binding intensity (ln)” value came to 10.2 ± 0.16.

Take “CTAAAATACGGACACACACACACATATATATATATA [CACACA_site6138]”: the “gcPBM binding intensity (ln)” value came out at 10.3 ± 0.15.
